This is a sample that favours compounds with a hit; in the whole collection about 5% have one here.
USP7 block: blocks human USP7 ubiquitin-rhodamine cleavage; Q93009; purified USP7, Ub-rhodamine cleavage fluorescence; inhibition, % at 20 µM; 47,000 tested, 0.3% active; AID 1645854
UCHL1 inh: inhibitors of human UCHL1 deubiquitinase | P09936 | purified UCHL1, Ub-rhodamine cleavage fluorescence | inhibition, % at 20 µM | 47,000 tested, 0.2% active
USP10 block: inhibitors of human USP10 deubiquitinase. Q14694. purified USP10, Ub-rhodamine fluorescence, 60 min. inhibition, % at 20 µM. 47,000 tested, 1.1% active. AID 1645856
OTUD3 block: inhibitors of human OTUD3 deubiquitinase; Q5T2D3; 47,000 tested, 0.7% active; purified OTUD3, Ub-rhodamine fluorescence, 2 h; inhibition, % at 25 µM; AID 1645858
USP8 inh: inhibitors of human USP8 deubiquitinase. P40818. purified USP8, Ub-rhodamine cleavage fluorescence, 30 min. inhibition, % at 20 µM. 47,000 tested, 4.2% active. AID 1645853
* hit, by the source's call; / = no result given. Rule as the data show it: active = inhibition above about 30%; inactive = the rest.

SMILES | USP7 block | UCHL1 inh | USP10 block | OTUD3 block | USP8 inh
Cc1cccc(NC(=O)c2ncn3c2CN(C)S(=O)(=O)c2ccccc2-3)c1 | 4 | 5 | 1 | 14 | 12
Oc1cccc2c(-c3ccc(O)c4c(O)cccc34)ccc(O)c12 | -54 | 78* | 71* | 76* | 98*
O=C(CNC(=O)c1ccc2nc(-n3cccc3)sc2c1)NCc1ccccc1Cl | 9 | 0 | -6 | -72 | 46*
O=C(CN(Cc1ccc(Cl)cc1)S(=O)(=O)c1ccc(Cl)cc1)N1CCOCC1 | -29 | 2 | -4 | 16 | 18
O=C(Nc1ccc(Br)cc1)c1cc(=O)[nH]c2ccccc12 | 13 | 2 | 19 | 5 | 21
CC(C)C12CN3CC(C(C)C)(CN(C1)C3[C@@H](O)[C@H](O)[C@H](O)[C@@H](O)CO)C2=O (stereo partly drawn) | 2 | 3 | -1 | 22 | 6
O=C(CNC(=O)c1ccc2nc(-n3cccc3)sc2c1)NCc1ccco1 | 7 | 2 | -5 | -15 | 76*
COc1ccc(-c2cc(-c3nnc(COC(=O)CC4CCCC4)o3)c3ccccc3n2)cc1OC | 9 | 4 | -3 | -4 | 64*
CCOc1ccc(-c2ccc3nnc(SCC(=O)Nc4ccc(F)cc4)n3n2)cc1 | 30 | 2 | 38* | -4 | 78*
CCOc1ccc(-n2c(SCC(=O)Nc3ccc(C)cc3)nnc2-c2c[nH]c3ccccc23)cc1 | 15 | 7 | 71* | 12 | 97*
CCOC(=O)c1noc2nc(C)nc(NCc3ccc(OC)cc3)c12 | 0 | 0 | 3 | -2 | 40*
N#Cc1ccc(OCC(=O)Nc2ccc(-c3cn4ccsc4n3)cc2)cc1 | 10 | 2 | -3 | -41 | 46*
COc1ccc(NC(=O)Cn2cc(C(=O)c3ccccc3)c(=O)c3cc(Cl)ccc32)cc1OC | 7 | 6 | 33* | -8 | 15
Cc1[nH]c(C)c(S(=O)(=O)Nc2cccc(F)c2)c1C(=O)N1CCCC1 | -88 | -1 | 1 | 5 | 5
Cn1cc(-c2cnc(N3CCCC3)nc2)cc1C(=O)NCc1cccnc1 | -17 | -18 | -10 | -108 | -158
Nc1c(-c2ccc(Cl)cc2)cnc2nc(Sc3ncc(C(F)(F)F)cc3Cl)nn12 | 9 | 2 | 23 | 30* | 35*
O=C(c1cc(-c2ccccc2F)no1)N1CCOCC1 | 0 | 2 | 1 | 9 | 3
c1coc(-c2cc3nc(NCc4ccc5c(c4)OCO5)ccn3n2)c1 | 11 | 0 | -5 | -1 | 58*
COc1ccc(CNC(=O)c2ccc3c(=O)nc4c(-c5cccc(C)c5)n[nH]n4c3c2)cc1 | 22 | 1 | 41* | 18 | 61*
Cc1ccc(Cl)cc1NC(=O)CSc1nc2cn(C)nc2c(=O)n1CC1CC1 | -30 | 2 | 2 | 38* | 61*
O=C(Cc1ccc(F)cc1)N1CCC2(CC1)NCCc1[nH]cnc12 | 3 | -1 | -2 | 14 | 39*
Fc1ccc2nc(CN3CCN(c4ccccc4)CC3)cn2c1 | -1 | -4 | -5 | -1 | -5
O=C(Nc1ccc2c(c1)OCO2)c1cncc(NS(=O)(=O)c2ccccc2)c1 | -33 | 21 | 0 | -3 | 70*
Cc1ccc(-n2c(N)c(C(=O)NCCc3ccccc3F)c3nc4ccccc4nc32)cc1 | -5 | 1 | -3 | 6 | 34*
Cc1ccc(NC(=O)Cn2c(=O)n(CCCCC(=O)NCc3ccco3)c(=O)c3ccccc32)cc1C | 1 | -1 | 19 | -8 | 13
SMILES | USP7 block | UCHL1 inh | USP10 block | OTUD3 block | USP8 inh
COc1ccc(S(=O)(=O)Nc2c(C)c(C)cc3c2nc(C)n3Cc2cccc(C)c2)cc1 | 3 | 3 | 2 | 11 | 12
Cc1cc(C(=O)C(=O)Nc2cccc(Cl)c2)c(C)n1-c1ccc(F)cc1 | 8 | 5 | 3 | 1 | -110
Cc1ccc(Cn2cc(S(=O)(=O)N3CCCCC3)ccc2=O)cc1 | -9 | 0 | 3 | 15 | 14
Cc1ccc(C(=O)Nc2cc3c4c(c2)CC(=O)N4CCC3)cc1C | 1 | 0 | -4 | 8 | 30*
Cc1cccc(CNC(=O)CCN2C(=O)c3cccnc3Sc3ccccc32)c1 | 6 | 2 | 2 | 19 | 19
O=c1c2cc([N+](=O)[O-])ccc2nc(CN2CCN(c3ccccn3)CC2)n1-c1ccccc1F | -17 | 4 | 4 | 30* | -44
COc1cccc(N2CCN(C(=O)C3CCN(c4ncccn4)CC3)CC2)c1 | -1 | -1 | 0 | -1 | -6
Cc1noc(C)c1COc1cccc(C(=O)Nc2cccc(Cl)c2)c1 | 2 | 6 | 4 | -3 | 3
CCCCCn1c(=O)[nH]c2cc(C(=O)NCCN3CCC(Cc4ccccc4)CC3)ccc2c1=O | 4 | 0 | 2 | 17 | 15
O=C(c1cc2occc2c(Nc2ccc(F)cc2)n1)N1CCN(c2ccccn2)CC1 | 4 | 2 | 0 | 6 | 1
Cc1cccc(N2CCN(S(=O)(=O)c3cc(-c4nnc(C)o4)co3)CC2)c1 | -9 | 1 | -3 | 9 | -4
Cc1nn(C(C)C)c(C)c1S(=O)(=O)N1CCN(C(=O)c2cnccn2)CC1 | 0 | 0 | 1 | -4 | -11
COc1ccc(-c2c(C)c(C(=O)c3ccco3)n3ccc4cc(OC)c(OC)cc4c23)cc1OC | -16 | -7 | -9 | -23 | 68*
COc1ccc(-c2cc3nc([C@H](C)NC(=O)Cc4cc(F)ccc4F)nn3cn2)cc1 | 46* | 22 | 37* | 29 | 14
Cn1ccc(-c2nc3ccccc3[nH]2)n1 | -1 | 0 | 3 | -2 | 30*
O=C(CSc1nc2ccncc2[nH]1)Nc1ccc(Br)cc1F | 0 | 0 | 9 | -1 | 35*
O=C(Cn1cc(S(=O)(=O)N2CCOCC2)ccc1=O)Nc1ccc(F)cc1 | -1 | 2 | 1 | 12 | 12
O=c1ccc(S(=O)(=O)N2CCCCCC2)cn1Cc1ccccc1F | -14 | -1 | 2 | -6 | -4
Clc1ccc2nc(COc3ccccc3Cc3ccccc3)[nH]c2c1 | -8 | 4 | 9 | 10 | 63*
COc1ccc(-c2ocnc2C(=O)Nc2ccccc2F)cc1OC | 5 | 6 | 0 | 37* | 26
CCn1cnc2cc(NCc3ccc(OC)cc3OC)ccc21 | -5 | -4 | -1 | -7 | 5
CC1Cc2ccccc2N1C(=O)Cc1csc(NC(=O)c2ccc(=O)[nH]c2)n1 (stereo not drawn) | -29 | -25 | -7 | -29 | 47*
COc1ccc(S(=O)(=O)Nc2ccc(Cc3ccncc3)cc2)c2ccccc12 | 8 | 2 | 4 | 2 | 43*
O=C(Cn1c(=O)n(Cc2ccccc2)c(=O)c2cc(Cl)ccc21)NCc1ccco1 | -3 | -2 | 22 | -2 | 6
